Assay outcomes: PubChem BioAssay, National Center for Advancing Translational Sciences (NCATS)
Shown are actives, neighbours in structure and some others; about 19% of the full set was active somewhere.
DT40 TDP1 no CPT – qHTS for Inhibitors of human tyrosyl-DNA phosphodiesterase 1 (TDP1): qHTS in cells in absence of CPT; DT40 Tdp1-/- hTDP1 cells, no CPT, ATP luminescence, 48 h; actives 15% (n = 420,000); Potency, µM (doses to about 46.2 µM), without a hit: top-dose activity change, negative = growth inhibition, actives largely listed as inhibitors; further: potency means the concentration at half of the fitted maximal effect; nearly all actives have a fitted effect of over 55% in size
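Stably hTDP1-transfected Tdp1-null chicken DT40 cells were treated with library compounds minus camptothecin and grown for at least 48 hr at 37 °C, after which cellular ATP was quantified by luminescence.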
uPA generation – inhibitors of cell surface uPA generation | cell surface uPA generation assay, qHTS | Potency, µM (highest dose often 38.3 µM), inactives show at the top dose activity change, negative = inhibition, actives largely listed as inhibitors | actives 0.31% (n = 330,000) | AID 540303; active means well fitted inhibition curve with a large enough effect; inconclusive means small, poorly fitted or top-dose-only effect; inactive means no such curve, though single readings can be large or run the other way; tested in mouse RAW 264.7 cells; further: potency means the concentration at half of the fitted maximal effect; nearly all actives have a fitted effect of over 55% in size
IL-1B inflam inh – inhibitors of inflammasome signaling (IL-1 beta secretion). THP-1 LPS/ATP IL-1B secretion, AlphaLISA, 16 h; active compounds read low. activity change, % at 57.5 µM. actives 4.7% (n = 360,000); in the data active means activity change below about -50%; inconclusive means mostly about -30% to -49%
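THP-1 cells pretreated 1 hr with compounds (up to 57.5 uM final), then stimulated with LPS (250 ng/mL final) plus ATP (1.25 mM final); secreted IL-1B measured by AlphaLISA after 16 hr, decreased signal indicating inhibition.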
HT1080NT lethal – kills 2HG-producing HT-1080-NT fibrosarcoma cells; AID 686970; actives 1.6% (n = 360,000); HT-1080-NT fibrosarcoma viability, CellTiter-Glo ATP luminescence, 48 h; Potency, µM (top dose mostly 46.1 µM), inactives show at the top dose activity, negative = less viability, most hits filed as cytotoxic;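 further: NT is the 2HG producing partner of a matched IDH1 knockdown line; potency means the concentration at half of the fitted maximal effect; 0% = DMSO-treated cells and -100% = media-only wells without cells; nearly all actives have a fitted effect of over 55% in size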
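750 cells/well, RPMI + 5% FBS; 2 h settle, compound pin-transfer, 48 h at 37 degrees C. CellTiter-Glo 10 min RT, luminescence. Normalized to DMSO and media-only wells.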
DT40 TDP1 CPT – DT40-hTDP1 cell growth loss with CPT; Potency, µM (series often up to 46.2 µM), for the others: at the highest dose activity change, negative = growth inhibition, actives largely listed as inhibitors; actives 12% (n = 420,000); chicken DT40 Tdp1-/-;hTDP1 cells + 20 nM CPT, ATP luminescence, 48 h; further: potency means the concentration at half of the fitted maximal effect; nearly all actives have a fitted effect of over 55% in size
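Chicken DT40 Tdp1-/- cells stably complemented with human TDP1 were seeded at 400 cells/well in medium containing 20 nM camptothecin, exposed to pin-transferred compounds, and grown at 37 °C for at least 48 hr. Viability was read as ATP luminescence.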
HT1080 IDH1KD tx – toxicity to HT-1080 IDH1 knockdown cells (counter line); AID 686971; actives 2% (n = 360,000); HT-1080 IDH1 knockdown viability, ATP luminescence, 48 h; Potency, µM (series often up to 46.1 µM), for the others: at the highest dose activity, negative = toxicity, most hits filed as cytotoxic;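 further: potency means the concentration at half of the fitted maximal effect; 0% = DMSO wells and -100% = cell-free medium wells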
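Assay cells: HT-1080 with IDH1 knockdown, 750 per well, RPMI/5% FBS. Exposure: 48 h at 37 °C following 2 h pre-incubation. Read: CellTiter-Glo luminescence; fitted concentration-response, curve class assigned.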
* = called active by the depositor; ? = inconclusive; . = not tested or not shown; ! = not confirmed by another sample; [ ] = dose if it differs, or a comment. Unless noted, the call rests on the fitted dose curve; in most records, active means well fitted curve in the direction sought with a large enough effect; inconclusive means small, poorly fitted or top-dose-only effect, or another doubt; inactive means no such curve, though single readings can be large; an effect the other way counts as inactive or inconclusive. Unless noted, on the % scale 0 is the no-effect control and ±100 the full control effect.

SMILES	DT40 TDP1 no CPT	uPA generation	IL-1B inflam inh	HT1080NT lethal	DT40 TDP1 CPT	HT1080 IDH1KD tx
CC(C)(C)c1ccc(C(=O)Nc2ccc(C(=O)NCc3cccnc3)cc2)cc1	1.84µM*	2.6%	-8.5	1.64µM*	2.59µM*	1.03µM*
CCCCCCCCCCCCN1[C@@H](CC(=O)OC)c2cc(F)ccc2S1(=O)=O	10µM*	13.9%	14.7	?	?	7.2%
O=C(O)c1cc([N+](=O)[O-])ccc1NCCCc1ccccc1	?	-2.2%	-5.6	-23.2%	?	-1.7%
CCOc1ccc(-c2cc(C(=O)NCC3CCCO3)c3ccccc3n2)cc1 (centres undefined)	14.6µM*	-2.3%	-23.1	6.4%	16.4µM*	12.5%
CCOc1ccc(NC(=O)C(CC)n2c(=O)c(-c3ccccc3NC(C)=O)nc3ccccc32)cc1 (centres undefined)	?	.	.	.	18.4µM*	.
CCOC(=O)c1cc(-c2ccc(OC)cc2OC)nn1-c1ccc(C(=O)O)cc1	-19.0%	2.1%	0.0	1.2%	-2.7%	-0.1%
O=C(CN1CCC(C(=O)c2ccc(Cl)cc2)CC1)NC1CCCC1	23.1µM*	1.0%	27.5	-13.3%	?	-0.2%
COc1ccc(N2CC(C(=O)N[C@@H](CC(C)C)C(=O)NC3CCCC3)CC2=O)cc1 (some centres undefined)	-29.8%	3.7%	8.9	17.6%	0.3%	7.9%
Cc1cc(O)ccc1Nc1nc(-c2sc(N)nc2C)cs1	-14.0%	.	30.8	1.7%	2.7%	?
Cc1cccc(NC(=O)CN2CCc3cc4c(cc3C2C)OCCCO4)c1 (centres undefined)	?	1.5%	-54.0*	-5.1%	?	-16.4%
COc1ccc(Br)cc1Cn1nnc(C(=O)Nc2ccc3c(c2)OCCO3)c1N	25.9µM*	?	-3.1	?	?	?
O=C(NCCc1cccnc1)c1cc(COc2ccc(F)cc2F)on1	23.1µM*	-8.6%	-2.8	?	?	?
CCOc1ccc2c(c1)ncn2Cc1ccccc1	-25.9%	-2.1%	3.3	1.6%	-3.6%	-8.0%
O=C(CN1C(=O)NC2(CCCC2)C1=O)OCC(=O)c1cccc(Cl)c1	-25.0%	-1.1%	13.6	4.6%	6.0%	-4.2%
N#Cc1ccccc1-c1ccc2ncnc(NCCN3CCOCC3)c2c1	0.9%	.	.	.	?	.
O=C(NC1CC2CCCC(C1)N2C(=O)Nc1ccccc1F)C1CC1 (centres undefined)	?	4.7%	1.2	28.3%	-28.9%	17.3%
CCOc1ccc(NC(=O)COC(=O)c2ccccc2OCc2ccccc2Br)cc1	-7.5%	.	.	10.3%	3.7%	10.8%
O=C(CN1C(=O)CSc2ncccc21)Nc1cccc(Cl)c1	?	-1.9%	-23.4	-16.5%	?	0.3%
O=C(Oc1ccccc1)c1cccc(C(=O)Oc2ccccc2)c1	7.8%[92.5 µM]	.	.	.	3.0%[92.5 µM]	.
COc1ccc(C(=O)/C=C/Nc2cccc(C)n2)cc1OC	-14.4%	-13.0%	-59.5*	-23.7%	?	-14.1%
CCC(=O)Nc1ccc(C)cc1-c1nc2ccccc2n(CC(=O)Nc2ccccc2Cl)c1=O	-23.3%	.	.	.	?	.
CC12CCC(=O)N1C(C(=O)NNC(=O)c1ccccc1Cl)CS2 (centres undefined)	-13.0%	13.4%	2.2	0.2%	-1.4%	-3.3%
CC(=O)N1CCN(C(=S)c2ccc(-c3ccc(Cl)cc3)o2)CC1	25.9µM*	3.8%	-11.8	-11.7%	?	-10.3%
O=S(=O)(Nc1ccc2c3c(cccc13)CC2)c1ccccc1	13µM*	.	5.8	-8.8%	?	-4.1%
CCc1ccc(NC(=O)CC2C(=O)N(c3cccc(OC)c3)C(=O)N2Cc2ccc(F)cc2)cc1 (centres undefined)	18.4µM*	.	.	.	23.1µM*	.
SMILES	DT40 TDP1 no CPT	uPA generation	IL-1B inflam inh	HT1080NT lethal	DT40 TDP1 CPT	HT1080 IDH1KD tx
COc1ccc(Br)cc1C(C[N+](=O)[O-])c1c(N)n(C)c(=O)n(C)c1=O (centres undefined)	3.66µM*	3.55µM*	-83.3*	?	3.66µM*	?
CNc1nc2sc3c(c2c(=O)n1C)CC(C)(C)SC3	?	-4.2%	13.3	-18.8%	-29.6%	-13.3%
CN1c2ccccc2Sc2cc(N)ccc21	16.4µM*	-2.4%	-20.1	?	-23.3%	-17.6%
CC(C)=CCCC(C)=CCN1C(=O)CN(C)C1=O	?	.	54.2	10.0%	?	5.9%
Cc1ccc(C(=O)NC(=S)Nc2cccc3c(C)cc(C)nc23)cc1	20.6µM*	3.1%	12.4	-20.5%	?	-21.0%
COc1ccc(C2/C=C\CN3CCC[C@H]3C(=O)N2Cc2ccc(F)cc2)cc1 (some centres undefined)	23.1µM*	-4.0%	-19.7	6.0%	?	6.1%
O=C(Nc1ccc(Cl)cc1)/C(=C/c1cccc(O)c1)c1nc2ccccc2s1	4.61µM*	-9.4%	-100.8*	4.61µM*	5.17µM*	4.11µM*
CCOC(=O)Nc1ccc(/C=C/c2ccnc3ccccc23)cc1	12.6µM*	.	.	.	?	.
O=C(Nc1ccc(OC(F)(F)F)cc1)c1nc2ccccc2nc1N1CCCCC1	-15.4%	.	.	.	-25.0%	.
CC(=O)Nc1ccc(OS(=O)(=O)c2ccc([N+](=O)[O-])cc2)cc1	16.4µM*	?	4.3	-12.4%	18.4µM*	-15.4%
CCCNC(=O)c1cc2cc([N+](=O)[O-])ccc2s1	-17.4%	0.9%	-1.0	-14.0%	-26.1%	-2.2%
Cc1ncc2c(c1CNS(=O)(=O)c1cccs1)CCN(C(=O)/C=C/c1cc(F)cc(F)c1)C2	23.1µM*	.	.	.	-5.7%[9.04 µM]	.
COCCCn1c(SCC(=O)NCc2ccccc2)nc2c(sc3ccccc32)c1=O	-16.8%	.	.	.	-15.0%	.
Cc1cccc(N2CCN(C(=O)COc3noc4nc(C)cc(C)c34)CC2C)c1 (centres undefined)	?	.	-10.8	1.5%	?	0.3%
Cc1cc(NC(=O)Nc2ccccc2Cl)no1	-20.6%	-1.2%	3.3	0.1%	-4.4%	-3.8%
O=C(COC(=O)/C=C/c1ccc(OC(F)F)cc1)NC1CCCCCC1	-29.6%	4.9%	4.8	3.9%	-1.4%	5.6%
O=C(c1ccc(F)cc1)C1CCN(CCn2c(=O)[nH]c3ccccc3c2=O)CC1	?	6.5%	-25.2	?	7.31µM*!	-3.2%
